Source: PubChem (several laboratories)
Only some compounds are listed: those with a hit (about 12% of all), similar ones and a draw of the others.
m-calpain inh = inhibitors of pig calpain II, primary screen, biochemical, fluorogenic peptide substrate, 1536-well | inhibition, % at 16 µM | actives 0.37% (n = 220,000) | purified calpain II, 30 min;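 active = inhibition above about 50%, limit read from the data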
WT yeast gro inh = growth inhibition of WT strain, primary screen, mitochondrial fusion inhibitor project, WT and mutant strains, chemical genetic; inhibition, % at 10 µM; AID 1362, 2008; actives 2.1% (n = 190,000); mitochondrial fusion phenotypic screen; in the data active = inhibition above about 58%; tested in S. cerevisiae
ROMK primary = ROMK potassium channel modulators, primary screen, cell-based, thallium flux, MLSMR library; ATP-sensitive inward rectifier potassium channel 1 (Homo sapiens), P48048; Tet-inducible ROMK, thallium flux fluorescence; actives lie on both sides; B-score at 10 µM; actives 2% (n = 130,000);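 active = signal ratio slope over the read window, or its plate-corrected B-score, at least 3 SD from the plate mean, either direction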;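 note: B-score of the F/F0 ratio slope over 7 to 12 s after thallium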
KCC2 mod = KCC2 cotransporter modulators, thallium flux, primary screen, cell-based, HEK293 KCC2, FluoZin-2 fluorescence, MLSMR | KCC2 cells, thallium flux FluoZin-2 fluorescence | B-score of Tl+ flux slope (higher = more flux/activation; lower = inhibition) at 10 µM | actives 2.2% (n = 190,000) | AID 1456, 2008;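 active = thallium flux slope and its plate-corrected score both differing from the plate sample mean at a set confidence after two filtering rounds, in either direction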;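 note: slope of fluorescence scaled to starting intensity during 10 to 20 s after thallium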
L major viab = Leishmania major promastigote growth inhibition, primary screen; Leishmania major promastigotes, resazurin fluorescence viability; inhibition, % at 10 µM; actives 9% (n = 200,000); in the data active = inhibition above about 50%;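 note: promastigotes grown with compound for 44 hours at 28 °C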
Each line names hits and unclear results; the compound was inactive in the other large screens.

O=S(=O)(N1CCCCC1)N1CCN(c2cc(Cl)ccc2Cl)CC1	WT yeast gro inh 74
COc1ccc(Cl)cc1-n1c(C)cc(C=O)c1C	L major viab 78
COc1ccc(Cl)cc1C(=O)CSc1nnnn1C1CCCCC1	WT yeast gro inh 72 (no result: ROMK primary)
O=S(=O)(C=C(c1ccccc1)c1ccccc1)c1ccccc1	none (no result: ROMK primary, KCC2 mod)
COc1cccc(C(=O)NC(=S)Nc2ccc([N+](=O)[O-])cc2C)c1	KCC2 mod 6.6 (no result: ROMK primary)
COc1cc(Cl)ccc1NC(=S)N(CCN1CCOCC1)C1CCN(C(C)=O)CC1	none
CCOc1c(Nc2ccc(C(C)C)cc2)c(=O)c1=O	none (no result: WT yeast gro inh, L major viab)
COc1cccc(CNC(=O)CNC(=S)N(Cc2ccccc2)Cc2ccccc2F)c1	m-calpain inh 54, WT yeast gro inh 72
CC(C)COc1ccc(C(=O)N/C(=C/c2cccc([N+](=O)[O-])c2)C(=O)O)cc1	none (no result: WT yeast gro inh, L major viab)
Cc1ccc(NC(=O)CSc2nn(-c3ccccc3)c(=S)s2)cc1S(=O)(=O)N(C)C	L major viab 77.4 (no result: ROMK primary)
CN(C)n1cccc1/C=C(\C#N)S(=O)(=O)c1ccc(Cl)cc1	none (no result: WT yeast gro inh, L major viab)
Cc1ccc(Oc2ccc(-c3nc(N)nc(N)n3)cc2)cc1	L major viab 98 (no result: ROMK primary, KCC2 mod)
c1ccc(OCCCc2nc(-c3ccccn3)no2)cc1	none (no result: ROMK primary, KCC2 mod)
CCCCC(=O)NC(=S)Nc1cccc(Cl)c1N1CCCCC1	none
Cc1ccc(NC(=O)CSc2nnc(C3CC3)n2N)cc1S(=O)(=O)N1CCOCC1	none
O=C(C1=C(O)C(=O)N(Cc2cccnc2)C1c1ccccn1)c1cccs1 (stereo not drawn)	none
C/C(=N\NC(=O)CSc1nc2ccccc2s1)c1cccnc1	none (no result: WT yeast gro inh, ROMK primary, L major viab)
COc1cc(OC)cc(C(=O)NC(=S)NNC(=O)c2cnccn2)c1	L major viab 100
Cn1c(=O)c2c(nc(SCC(=O)N3c4ccccc4CCc4ccccc43)n2C)n(C)c1=O	L major viab 52 (no result: KCC2 mod)
CCNc1nc(NC(C)C)nc(N(C)C#N)n1	none (no result: WT yeast gro inh, ROMK primary, L major viab)
CCCC(=O)Nc1cc(-c2nc3ncccc3o2)ccc1C	L major viab 89 (no result: ROMK primary)
COc1cc(C2CC(=O)Nc3n[nH]c(-c4ccccc4)c32)cc(OC)c1OC (stereo not drawn)	none (no result: WT yeast gro inh, ROMK primary, L major viab)
Cc1cc2cc(CN(CC3CCCO3)C(=S)Nc3ccccc3)c(=O)[nH]c2cc1C (stereo not drawn)	L major viab 68
O=S(=O)(c1ccc2nc(SCc3ccc(Cl)cc3)[nH]c2c1)N1CCOCC1	L major viab 81
Cn1c(=O)c2c(SCC(=O)N3CCCc4ccccc43)nc(CC(C)(C)C)nc2n(C)c1=O	L major viab 52 (no result: ROMK primary, KCC2 mod)
O=C(Nc1cccc(Cl)c1)Nc1nnc(-c2ccncc2)s1	L major viab 65 (no result: ROMK primary)
CN(N)c1nc(C(F)(F)F)nc2ccccc12	none
CC(C)c1ccc(CN(C(=O)/C=C/c2ccco2)C2CCS(=O)(=O)C2)cc1 (stereo not drawn)	none (no result: WT yeast gro inh, ROMK primary, L major viab)
CC(C)NC(=O)c1ccc2c(c1)S(=O)(=O)c1ccccc1C2=O	none
O=C(CCn1c(=O)oc2ccccc21)N1CCN(c2ccccc2F)CC1	none (no result: KCC2 mod)
Cc1ccc(OCCCCN2CCCC(C)C2)c([N+](=O)[O-])c1 (stereo not drawn)	L major viab 86
COc1ccc(C(CCNCc2ccc(F)cc2)c2ccc(F)cc2)cc1 (stereo not drawn)	WT yeast gro inh 59, L major viab 72
CCOc1ccc(C(=O)Nc2nnc(C(C)C)s2)cc1OCC	L major viab 86.5
COC(=O)c1c(NC(NC(=O)C(C)C)C(Cl)(Cl)Cl)sc2c1CCC2 (stereo not drawn)	WT yeast gro inh 60, L major viab 53
Cc1ccc(NS(=O)(=O)c2cc(NC(=O)c3ccc4c(c3)NC(=O)CS4)ccc2Cl)c(C)c1	L major viab 87
CN(C)c1ccc(/C=N/NC(=O)c2ccc(Cl)cc2)cc1	none (no result: ROMK primary)
COc1ccc(OC)c(NC(=O)CC(NC(C)=O)c2ccccc2)c1 (stereo not drawn)	none
Cc1ccc(S(=O)(=O)N(C(=O)c2ccncc2)c2ccc(OC(=O)c3ccncc3)c3ccccc23)cc1	L major viab 98 (no result: ROMK primary)
Cc1cc(C)c2nc(N3CCCC(C(=O)N4CCN(c5ncccn5)CC4)C3)sc2c1 (stereo not drawn)	WT yeast gro inh 67.3
C=CCN1C(c2ccccc2)=CS/C1=C(/C#N)c1nnc(N2CCOCC2)n1-c1ccccc1	L major viab 74 (no result: ROMK primary)
CCOC(=O)c1nn(-c2ccc(OC)cc2)c(=O)c2c(N)scc12	none (no result: ROMK primary)
O=C(Nc1cc(Sc2ccccn2)cc([N+](=O)[O-])c1)c1cccc(F)c1	m-calpain inh 53, L major viab 95
Cc1snc2sc(C(=O)c3ccc(F)cc3)c(N)c12	none (no result: WT yeast gro inh, ROMK primary, L major viab)
O=C(c1cccs1)N1CCN(Cc2ccccc2)CC1	none
CCOC(=O)c1c(C)n(-c2ccc(C)cc2)c2ccc(O)c(CN(C)C)c12	L major viab 98.6
CC(C)CCOc1ccc(Cl)cc1CN1CCOCC1	L major viab 89
CCc1ccccc1N(C1=NCCCS1)S(=O)(=O)c1ccc(C(C)(C)C)cc1	WT yeast gro inh 66.0
Cc1ccc(-c2nc3ncccc3o2)cc1NC(=O)c1cccs1	L major viab 95 (no result: KCC2 mod)
CCOc1cc(/C=N/Nc2nc(-c3cccc(S(=O)(=O)N4CCCC4)c3)cs2)ccc1O	L major viab 93
CCOC(=O)COc1cccc2c(=O)n(CC(N)=O)ccc12	none (no result: WT yeast gro inh, L major viab)
Cc1nc2ccc(N=NC3=C(O)CC(C)(C)CC3=O)cc2s1	L major viab 91
CCN1CCCC1CNC(=O)c1ccc(Sc2ccccc2Cl)c([N+](=O)[O-])c1 (stereo not drawn)	L major viab 100.3
N#Cc1cccc(NC(=O)NCCc2c[nH]c3ccccc23)c1	L major viab 90
CCn1c(=NC(=O)C2COc3ccccc3O2)sc2c(C)ccc(OC)c21 (stereo not drawn)	none (no result: WT yeast gro inh, ROMK primary, L major viab)
CCN1CCN(C(=O)c2cc3c(-c4ccc(Cl)cc4)nn(C)c3s2)CC1	L major viab 52 (no result: ROMK primary, KCC2 mod)
O=C1CC(/C=C/c2cccnc2)=Nc2ccccc2N1	L major viab 65
CN(C)c1ncnc2c1NC1=C(S2)C(=NCCCC(=O)O)CC(C)(C)C1	none (no result: ROMK primary)
Cc1cccc(C(=O)O/N=C/c2ccc(Br)cc2)c1	WT yeast gro inh 60.3 (no result: ROMK primary)
COc1ccc(/C=C/CN2CCN(Cc3cccc(OC)c3)C(CCO)C2)cc1 (stereo not drawn)	L major viab 93.4
COC(=O)NC(C)N1C(=O)C2C3C=CC(C3)C2C1=O (stereo not drawn)	none
Cc1ccc(NC(=S)NCC2CCCO2)c(OC(F)F)c1 (stereo not drawn)	none (no result: ROMK primary)
c1ccc(CCNc2ncnc3scc(C4COc5ccccc5O4)c23)cc1 (stereo not drawn)	m-calpain inh 60, WT yeast gro inh 69, L major viab 85
Cc1cc2c(cc1C)CSC(c1ccccc1OC(=O)C(C)C)SC2	none
